In PubChem BioAssay (NCI):
This is part of a sample that, as a whole, favours compounds with a hit. Of some 79,000 tested, about 15% had one in any assay. Activity calls are given as the source filed them. No stated cut-off is given here; in the data, active means growth inhibition above about 70%; inactive means the rest.

What was measured:
[1] = NCI Yeast Anticancer Drug Screen. Data for the rad52 strain (AID 147);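 further: 0% = growth of vehicle-treated control cultures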; details: S. cerevisiae rad52 mutant growth inhibition, active compounds read high
In short: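 Genetically altered yeast (DNA damage repair defect) treated with compound; inhibition calculated relative to vehicle.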

[2] = NCI Yeast Anticancer Drug Screen. Data for the wt1 strain (AID 149);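 further: 0% = growth of vehicle-treated wt1 cultures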; details: S. cerevisiae wt1 strain (SPY 50644) growth inhibition, active compounds read high
In short: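 Readout: yeast growth inhibition, normalised to vehicle controls, in the wt1 strain exposed to test compounds.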

[3] = NCI Yeast Anticancer Drug Screen. Data for the rad50EPP+ strain (AID 151);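 further: 0% = growth of vehicle-treated control cultures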; details: S. cerevisiae rad50 mutant strain, active compounds read high
In short: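 Strain rad50EPP+; compound exposure; % growth inhibition vs vehicle.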

[4] = NCI Yeast Anticancer Drug Screen. Data for the mgt1 strain (AID 153); details: S. cerevisiae mgt1 mutant growth inhibition, active compounds read high
In short: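 Read-out: yeast growth inhibition vs vehicle control. Strain mgt1, drawn from a panel altered in DNA damage repair or cell cycle control.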

[5] = NCI Yeast Anticancer Drug Screen. Data for the rad50 strain (AID 155);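 further: 0% = growth of vehicle-only cultures of the same strain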; details: S. cerevisiae rad50 strain growth inhibition, active compounds read high
In short: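 Compounds were tested on a yeast strain with an engineered DNA damage repair alteration; the reported value is growth inhibition normalised to vehicle treatment.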

[6] = NCI Yeast Anticancer Drug Screen. Data for the mec2-1 strain (AID 157); details: S. cerevisiae mec2-1 strain, active compounds read high
In short: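 Cells of the genetically defined mec2-1 yeast strain are incubated with test compound. Inhibition of growth is calculated against vehicle-treated controls.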

[7] = NCI Yeast Anticancer Drug Screen. Data for the rad14 strain (AID 159);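 further: 0% = growth of vehicle-treated control cultures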; details: S. cerevisiae rad14 strain growth inhibition, active compounds read high
In short: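 Compound-treated yeast with a defined DNA-repair lesion; growth inhibition normalised to vehicle-treated cultures.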

[8] = NCI Yeast Anticancer Drug Screen. Data for the sgs1 mgt1 strain (AID 161);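 further: 0% = growth of cultures given vehicle only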; details: S. cerevisiae sgs1 mgt1 strain, active compounds read high
In short: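 Inhibition of yeast growth, normalised to vehicle-treated controls, is reported for a strain bearing genetic alterations in DNA damage repair.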

[9] = NCI Yeast Anticancer Drug Screen. Data for the CLN2oe strain (AID 163);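 further: 0% = growth of vehicle-only control cultures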; details: S. cerevisiae CLN2oe strain, active compounds read high
In short: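 Strain altered in cell-cycle control, incubated with compound; growth compared to solvent-treated controls.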

[10] = NCI Yeast Anticancer Drug Screen. Data for the cln2 rad14 strain (AID 165);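 further: 0% = growth equal to vehicle treated cultures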; details: S. cerevisiae cln2 rad14 strain, active compounds read high
In short: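 The screen exposed genetically defined yeast (cln2 rad14) to test compounds and scored growth inhibition relative to vehicle-treated controls.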

[11] = NCI Yeast Anticancer Drug Screen. Data for the bub3 strain (AID 167); details: S. cerevisiae bub3 mutant strain, active compounds read high
In short: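 Growth of a checkpoint-deficient yeast mutant is measured after compound exposure. Values represent inhibition relative to vehicle.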

[12] = NCI Yeast Anticancer Drug Screen. Data for the wt2 strain (AID 169);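 further: 0% = growth of vehicle-treated yeast cultures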; details: S. cerevisiae wt2 strain growth inhibition, active compounds read high
In short: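 Steps: yeast strain treated with compound; growth recorded; inhibition calculated relative to cultures given vehicle alone.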

[13] = NCI Yeast Anticancer Drug Screen. Data for the mlh1 strain (AID 171);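 further: 0% = growth of vehicle-treated control cultures of the same strain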; details: S. cerevisiae mlh1 strain growth inhibition, active compounds read high
In short: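 Yeast screen: mutant strain plus compound, growth scored against vehicle control wells.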

[14] = NCI Yeast Anticancer Drug Screen. Data for the sgs1 strain (AID 173);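 further: 0% = growth of vehicle-only control cultures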; details: S. cerevisiae sgs1 mutant, active compounds read high
In short: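 Inhibition of yeast growth served as the measure. The mutant strain was treated with each compound, and growth was normalised to cultures receiving vehicle alone.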

[15] = NCI Yeast Anticancer Drug Screen. Data for the mlh1 rad18 strain (AID 175); details: S. cerevisiae mlh1 rad18 strain growth inhibition, active compounds read high
In short: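 Compound-treated yeast growth, normalised to vehicle controls. Strain bears defined DNA repair mutations.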

[16] = NCI Yeast Anticancer Drug Screen. Data for the rad18 strain (AID 177); details: S. cerevisiae rad18 mutant growth inhibition, active compounds read high
In short: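 Inhibition values reflect reduced yeast growth compared with vehicle-treated controls, using a strain engineered with a DNA damage repair defect.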

[17] = at 5.0 µM (retest, dose inferred, filed as 0.5)
[18] = at 50.0 µM (retest, dose inferred, filed as 5.0)

Measured: growth inhibition

CC(C)/C(Cl)=N\OC(=O)Nc1ccccc1F
active: [5]; [18] 85% | [6]; [18] 86% | [6]; at 50.0 µM 76% | [8]; [18] 82% | [11]; at 3.7 µM 83% | [11]; at 11.0 µM 92% | [11]; at 33.0 µM 93% | [11]; [18] 98% | [11]; at 50.0 µM 82% | [11]; at 100.0 µM 94%
inactive: [1]; at 1.2 µM 4% | [1]; at 3.7 µM 9% | [1]; at 11.0 µM 19% | [1]; at 33.0 µM 35% | [1]; at 100.0 µM 35% | [2]; at 1.2 µM 1% | [2]; at 3.7 µM 4% | [2]; at 11.0 µM 9% | [2]; at 33.0 µM 17% | [2]; at 100.0 µM 18% | [3]; at 1.2 µM 18% | [3]; at 3.7 µM 28% | [3]; at 11.0 µM 46% | [3]; at 33.0 µM 59% | [3]; at 100.0 µM 46% | [4]; at 1.2 µM 0% | [4]; at 3.7 µM 6% | [4]; at 11.0 µM 21% | [4]; at 33.0 µM 23% | [4]; at 100.0 µM 21% | [5]; at 1.2 µM 9% | [5]; at 3.7 µM 17% | [5]; [17] 2% | [5]; at 11.0 µM 21% | [5]; at 33.0 µM 43% | [5]; at 50.0 µM -7.75% | [5]; at 100.0 µM 40% | [6]; at 1.2 µM 11% | [6]; at 3.7 µM 17% | [6]; [17] -1% | [6]; at 11.0 µM 23% | [6]; at 33.0 µM 31% | [6]; at 100.0 µM 31% | [7]; at 1.2 µM 6% | [7]; at 3.7 µM 14% | [7]; at 11.0 µM 9% | [7]; at 33.0 µM 23% | [7]; at 100.0 µM 26% | [8]; [17] -38% | [8]; at 50.0 µM 62.5% | [9]; at 1.2 µM 15% | [9]; at 3.7 µM 14% | [9]; at 11.0 µM 19% | [9]; at 33.0 µM 19% | [9]; at 100.0 µM 23% | [10]; [17] 23% | [10]; [18] 37% | [10]; at 50.0 µM 35.1% | [11]; at 1.2 µM 55% | [11]; [17] 49% | [12]; at 1.2 µM 0% | [12]; at 3.7 µM 5% | [12]; at 11.0 µM 15% | [12]; at 33.0 µM 41% | [12]; at 100.0 µM 29% | [13]; at 1.2 µM 3% | [13]; at 3.7 µM 5% | [13]; at 11.0 µM 14% | [13]; at 33.0 µM 22% | [13]; at 100.0 µM 20% | [14]; at 1.2 µM 6% | [14]; at 3.7 µM 13% | [14]; at 11.0 µM 34% | [14]; at 33.0 µM 60% | [14]; at 100.0 µM 49% | [15]; [17] -15% | [15]; [18] 66% | [15]; at 50.0 µM 58.9% | [16]; at 1.2 µM -6% | [16]; at 3.7 µM 3% | [16]; at 11.0 µM 17% | [16]; at 33.0 µM 43% | [16]; at 100.0 µM 41%

CCN(CC)CCNc1ccc([N+](=O)[O-])c2nc3ccc(OC)cc3c(N)c12
active: [1]; at 33.0 µM 74% | [1]; at 100.0 µM 90% | [3]; at 100.0 µM 79% | [4]; at 100.0 µM 73% | [5]; at 33.0 µM 79% | [5]; [18] 89% | [5]; at 100.0 µM 93% | [7]; at 100.0 µM 88% | [12]; at 100.0 µM 70% | [13]; at 100.0 µM 85% | [14]; at 100.0 µM 82% | [15]; [18] 86% | [16]; at 100.0 µM 86%
inactive: [1]; at 1.2 µM -23% | [1]; at 3.7 µM -13% | [1]; at 11.0 µM 19% | [2]; at 1.2 µM -8% | [2]; at 3.7 µM -14% | [2]; at 11.0 µM -17% | [2]; at 33.0 µM -6% | [2]; at 100.0 µM 54% | [3]; at 1.2 µM 11% | [3]; at 3.7 µM 7% | [3]; at 11.0 µM 30% | [3]; at 33.0 µM 69% | [4]; at 1.2 µM -20% | [4]; at 3.7 µM -20% | [4]; at 11.0 µM -16% | [4]; at 33.0 µM 15% | [5]; at 1.2 µM -3% | [5]; at 3.7 µM -2% | [5]; [17] 13% | [5]; at 11.0 µM 35% | [5]; at 50.0 µM 48.4% | [6]; at 1.2 µM -24% | [6]; at 3.7 µM -19% | [6]; [17] -5% | [6]; at 11.0 µM -8% | [6]; at 33.0 µM 5% | [6]; [18] 21% | [6]; at 50.0 µM -26.1% | [6]; at 100.0 µM 42% | [7]; at 1.2 µM -34% | [7]; at 3.7 µM -29% | [7]; at 11.0 µM -19% | [7]; at 33.0 µM 28% | [8]; [17] -12% | [8]; [18] 48% | [8]; at 50.0 µM 58.4% | [9]; at 1.2 µM 10% | [9]; at 3.7 µM 15% | [9]; at 11.0 µM 22% | [9]; at 33.0 µM 25% | [9]; at 100.0 µM 64% | [10]; [17] 3% | [10]; [18] 33% | [10]; at 50.0 µM 6.25% | [11]; at 1.2 µM -23% | [11]; at 3.7 µM -16% | [11]; [17] -24% | [11]; at 11.0 µM -36% | [11]; at 33.0 µM -17% | [11]; [18] 18% | [11]; at 50.0 µM -0.6% | [11]; at 100.0 µM 64% | [12]; at 1.2 µM 15% | [12]; at 3.7 µM 6% | [12]; at 11.0 µM 10% | [12]; at 33.0 µM 28% | [13]; at 1.2 µM -2% | [13]; at 3.7 µM 4% | [13]; at 11.0 µM 5% | [13]; at 33.0 µM 27% | [14]; at 1.2 µM -8% | [14]; at 3.7 µM -9% | [14]; at 11.0 µM -16% | [14]; at 33.0 µM 10% | [15]; [17] -22% | [15]; at 50.0 µM 68% | [16]; at 1.2 µM 1% | [16]; at 3.7 µM 4% | [16]; at 11.0 µM 7% | [16]; at 33.0 µM 23%
